Inconclusive results are not listed. Active and inactive are the calls of the source. Calls come from the whole dose curve; as a rule, active = well fitted inhibition curve with a large enough effect; inconclusive = small, poorly fitted or top-dose-only effect; inactive = flat fitted curve, though single readings scatter.

The source of these data is PubChem BioAssay (NCATS).

This assay concerns CRL-7250. The assay is described as follows: qHTS assay to identify novel small-molecules to repurpose for Merkel cell carcinoma treatment (AID 1296009). Note: nearly all actives have a fitted effect of over 60% in size. The note with it: MCC and control cell lines, CellTiter-Glo viability, 72 h; series mostly up to 92 µM; activity change, negative = cytotoxicity: at the top concentration. In a few lines: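 After compound transfer in DMSO, plates were kept 72 hr at 37 degree celsius. Luminescent ATP signal from CellTiter-Glo served as viability measure, normalized against DMSO and no-cell controls.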
On to `Cn1c(SCC(=O)N2CCC[C@H]2C(=O)Nc2ccccc2-c2ccccc2)nc2ccccc21`, for which the compound was classed as inactive.

As for `O=C(O[C@@H]1O[C@H](CO)[C@@H](O)[C@H](O)[C@H]1O)c1ccccc1`, the call was inactive.

For the compound `Cn1c2ccc(F)cc2c2c(C(=O)N3CCCC3)cn(-c3ccccc3)c(=O)c21`, the compound was classed as inactive.

As for `CC(C)C(CO)Nc1nc(Nc2ccc(C(=O)O)c(Cl)c2)c2ncn(C(C)C)c2n1` (configuration not stated), the outcome was inactive.

Consider `COc1cc(C(=O)OC[C@@]2(O)CO[C@@H](O[C@H]3[C@H](Oc4ccc(O)cc4)O[C@H](CO)[C@@H](O)[C@@H]3O)[C@@H]2O)cc(OC)c1O`, for which the “outcome” value was “inactive [at 17.4 µM]”.

As for `CCCCc1ccc(NS(=O)(=O)c2ccc(F)cc2)cc1`, the call was inactive.

Turning to `COc1cc(/C=C/C(=O)O[C@H]2[C@H](O)[C@@H](CO)O[C@@]2(CO)O[C@H]2O[C@H](CO)[C@@H](O)[C@H](O)[C@H]2O)cc(OC)c1O`, the “outcome” value was “inactive [at 17.4 µM]”.

Take `C=CC1(C)CC(OC(=O)C(=C)C(O)COC(C)=O)C(C(=C)C(=O)OC)C(O)C1C(=C)CO` (configuration not stated): the “outcome” value is “inactive [at 17.4 µM]”.

Consider `OC/C=C/C=C/[C@H]1Cc2cc(O)cc(O)c2O1`, for which the compound was classed as inactive.

For `CCC[C@@H]1C[C@@H](C(=O)N[C@@H]([C@H]2O[C@H](SC)[C@H](O)[C@@H](O)[C@@H]2O)[C@@H](C)O)N(C)C1`, the call was inactive.

In the case of `C[C@@H]1CC[C@]2(C(=O)O[C@@H]3O[C@H](CO)[C@@H](O)[C@H](O)[C@H]3O)CC[C@]3(C)C(=CCC4[C@@]5(C)C[C@@H](O)[C@H](O)[C@@](C)(C(=O)O[C@H]6[C@H](O)C[C@@]7(C)C(CC[C@]8(C)C7CC=C7[C@H]9[C@](C(=O)O[C@@H]%10O[C@H](CO)[C@@H](O)[C@H](O)[C@H]%10O)(CC[C@@H](C)[C@@]9(C)O)CC[C@]78C)[C@@]6(CO)C(=O)O)C5CC[C@]43C)[C@@H]2[C@]1(C)O` (some centres not stated), the outcome is “inactive [at 9.27 µM]”.

Turning to `C=C1CCC2(OC1)OC1CC3C4CC=C5CC(O)CC(O[C@@H]6OC[C@@H](O)[C@H](O)[C@H]6O)C5(C)C4CCC3(C)C1(O)C2C` (some centres not stated), the “outcome” value is “inactive [at 17.4 µM]”.

Turning to `CC(C)=CCC[C@](C)(O[C@@H]1O[C@H](CO[C@@H]2OC[C@@H](O)[C@H](O)[C@H]2O)[C@@H](O)[C@H](O)[C@H]1O)[C@H]1CC[C@]2(C)[C@@H]1[C@H](O)C[C@@H]1[C@@]3(C)CC[C@H](O[C@@H]4O[C@H](CO)[C@@H](O)[C@H](O)[C@H]4O[C@@H]4O[C@H](CO)[C@@H](O)[C@H](O)[C@H]4O)C(C)(C)[C@@H]3CC[C@]12C`, the “outcome” value was “inactive [at 17.4 µM]”.

Turning to `CC1=CC(=O)CC(C)(C)C1(O)CCC(C)O` (configuration not stated), the compound was called inactive.

In the case of `C[C@@H]1O[C@@H](O[C@H]2[C@H](OC(=O)[C@]34CCC(C)(C)C[C@H]3C3=CCC5[C@@]6(C)C[C@@H](O)[C@@H](O[C@@H]7O[C@H](CO)[C@@H](O)[C@H](O)[C@H]7O)[C@@](C)(CO)C6[C@H](O)C[C@@]5(C)[C@]3(C)CC4)OC[C@H](O)[C@@H]2O)[C@H](O)[C@H](O[C@@H]2OC[C@](O)(CO)[C@H]2O)[C@H]1O[C@@H]1OC[C@@H](O)[C@H](O[C@H]2O[C@H](C)[C@@H](O)[C@H](O)[C@@H]2O)[C@H]1O` (some centres not stated), the outcome was “inactive [at 9.27 µM]”.

`C[C@@H]1O[C@@H](O[C@H]2[C@H](O[C@H]3CC[C@@]4(C)C(CC[C@]5(C)C4CC=C4C6CC(C)(C)CC[C@]6(C(=O)O[C@@H]6O[C@H](CO[C@@H]7O[C@H](CO)[C@@H](O[C@@H]8O[C@@H](C)[C@H](O)[C@@H](O)[C@H]8O)[C@H](O)[C@H]7O)[C@@H](O)[C@H](O)[C@H]6O)CC[C@]45C)[C@]3(C)CO)OC[C@H](O)[C@@H]2O)[C@H](O)[C@H](O)[C@H]1O` (some centres not stated): the outcome was “inactive [at 9.27 µM]”.

Take `O=C(O)/C=C/c1ccc(O)c(O[C@@H]2O[C@H](CO)[C@@H](O)[C@H](O)[C@H]2O)c1`: the compound was classed as inactive.

Turning to `CC1(C)CC(=O)N(CCCCN2CCN(c3ncccn3)CC2)C(=O)C1`, the call was inactive.

As to `CC1(C)C[C@H](O)C[C@@]2(C)[C@H]1[C@H](O)C=C1COC(=O)[C@@]12O`, the outcome was inactive.

As for `O=S(=O)(c1ccccc1)N(CC(F)(F)F)c1ccc(C(O)(C(F)(F)F)C(F)(F)F)cc1`, the result was inactive.

Consider `COc1ccc(C(O[C@@H]2O[C@H](CO)[C@@H](O)[C@H](O)[C@H]2O)C(CO)Oc2ccc(/C=C/CO)cc2OC)cc1O` (some centres not stated), for which the “outcome” value was “inactive [at 17.4 µM]”.

Consider `CCC/C=C/C(=O)O[C@H]1CC(C)(C)CC2[C@@]13[C@H](O)C[C@]1(C)[C@@]2(CCC2[C@@]4(C)CC[C@H](O[C@@H]5O[C@H](C(=O)O)[C@@H](O)[C@H](O[C@@H]6O[C@H](CO)[C@H](O)[C@H](O)[C@H]6O[C@@H]6O[C@@H](C)[C@H](O)[C@@H](O)[C@H]6O[C@@H]6OC[C@](O)(CO)[C@H]6O)[C@H]5O[C@@H]5O[C@H](CO)[C@H](O)[C@H](O)[C@H]5O)C(C)(C)C4CC[C@]21C)O[C@H]3O` (some centres not stated), for which the outcome is “inactive [at 9.27 µM]”.
